In paper PMC7862700, “An all-to-all approach to the identification of sequence-specific readers for epigenetic DNA modifications on cytosine”:

Tests used:
Assay in all cases: DAPPL (digital affinity profiling via proximity ligation, sequencing); 10 mM Tris-HCl pH 7.5, 50 mM NaCl, 1 mM DTT, 4% glycerol, room temperature, 30 min; GST-TFs on glutathione beads, 16-mer random dsDNA library, 0.1% formaldehyde crosslink after washing; high values mean tight binding
[1] = target: T1, FEV (Homo sapiens, UniProt Q99581 1-238); details: protein: recombinant; tags: N-terminal GST; dsDNA, one strand shown
T1 sequence: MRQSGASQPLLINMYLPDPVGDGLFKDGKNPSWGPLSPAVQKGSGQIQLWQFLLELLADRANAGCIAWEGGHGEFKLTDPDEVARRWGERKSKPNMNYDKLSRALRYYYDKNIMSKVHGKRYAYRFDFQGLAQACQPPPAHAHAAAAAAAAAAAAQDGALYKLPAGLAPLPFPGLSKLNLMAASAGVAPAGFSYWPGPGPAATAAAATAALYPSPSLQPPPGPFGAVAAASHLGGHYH
In short: (§1)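 Binding signal is defined as a hexamer's read frequency for one factor over its frequency for the tag-only sample. To obtain reads, GST-fused human transcription factors were expressed in yeast, captured on glutathione beads, barcoded with DNA and pooled with that sample. Pools met 200 nmole of a 16-mer random double-stranded DNA library in Tris/NaCl/DTT/glycerol buffer for 30 min at room temperature before washing, 0.1% formaldehyde crosslinking, proximity ligation (BsaI/T4 ligase, 1 h, 37 °C), PCR and Illumina NextSeq500 sequencing.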

[2] = target: ETV5 (Homo sapiens, UniProt P41161 1-510); details: protein: recombinant; tags: N-terminal GST; dsDNA, one strand shown
Sequence of ETV5 (P41161 whole entry): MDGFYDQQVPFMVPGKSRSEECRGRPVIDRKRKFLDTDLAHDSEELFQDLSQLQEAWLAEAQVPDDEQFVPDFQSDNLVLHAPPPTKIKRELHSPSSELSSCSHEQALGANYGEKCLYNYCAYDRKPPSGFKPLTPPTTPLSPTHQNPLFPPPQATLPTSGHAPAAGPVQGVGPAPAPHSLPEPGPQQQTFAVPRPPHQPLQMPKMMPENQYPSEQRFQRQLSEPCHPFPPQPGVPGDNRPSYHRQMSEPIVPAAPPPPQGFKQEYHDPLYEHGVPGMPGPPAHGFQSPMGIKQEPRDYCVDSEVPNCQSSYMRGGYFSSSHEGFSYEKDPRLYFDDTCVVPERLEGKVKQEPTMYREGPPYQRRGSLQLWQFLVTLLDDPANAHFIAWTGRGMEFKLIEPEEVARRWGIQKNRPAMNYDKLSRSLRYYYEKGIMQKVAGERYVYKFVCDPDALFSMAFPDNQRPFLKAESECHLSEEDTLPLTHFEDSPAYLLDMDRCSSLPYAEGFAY
In short: as §1

[3] = target: HSF1 (Homo sapiens, UniProt Q00613 1-529); details: protein: recombinant; tags: N-terminal GST; chain copies: 3; dsDNA, one strand shown
Sequence of HSF1 (Q00613 whole entry): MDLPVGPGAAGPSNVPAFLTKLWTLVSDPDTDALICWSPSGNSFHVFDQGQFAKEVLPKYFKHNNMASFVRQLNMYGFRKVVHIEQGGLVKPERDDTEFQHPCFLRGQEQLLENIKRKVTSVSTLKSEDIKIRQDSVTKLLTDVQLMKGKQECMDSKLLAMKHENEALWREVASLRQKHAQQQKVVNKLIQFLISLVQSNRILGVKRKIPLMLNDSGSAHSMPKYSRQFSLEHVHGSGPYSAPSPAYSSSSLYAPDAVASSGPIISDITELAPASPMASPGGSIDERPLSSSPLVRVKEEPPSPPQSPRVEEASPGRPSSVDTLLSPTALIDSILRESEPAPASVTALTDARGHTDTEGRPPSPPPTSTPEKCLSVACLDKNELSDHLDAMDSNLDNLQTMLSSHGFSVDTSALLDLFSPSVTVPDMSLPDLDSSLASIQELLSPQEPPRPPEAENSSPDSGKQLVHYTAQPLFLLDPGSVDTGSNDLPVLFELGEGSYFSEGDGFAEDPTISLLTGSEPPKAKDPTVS
In short: as §1

[4] = target: T2, SPIC (Homo sapiens, UniProt Q8N5J4 1-248); details: protein: recombinant; tags: N-terminal GST; dsDNA, one strand shown
T2 sequence: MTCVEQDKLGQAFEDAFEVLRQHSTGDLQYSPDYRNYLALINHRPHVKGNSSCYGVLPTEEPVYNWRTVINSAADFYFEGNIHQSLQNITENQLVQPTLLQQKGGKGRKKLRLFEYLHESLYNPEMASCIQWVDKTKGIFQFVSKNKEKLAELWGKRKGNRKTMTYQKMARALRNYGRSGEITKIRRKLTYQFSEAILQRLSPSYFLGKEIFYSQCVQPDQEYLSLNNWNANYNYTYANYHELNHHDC
In short: as §1

[5] = target: ELF4 (Homo sapiens, UniProt Q99607 1-663); details: protein: recombinant; tags: N-terminal GST; dsDNA, one strand shown
Sequence of ELF4 (Q99607 whole entry): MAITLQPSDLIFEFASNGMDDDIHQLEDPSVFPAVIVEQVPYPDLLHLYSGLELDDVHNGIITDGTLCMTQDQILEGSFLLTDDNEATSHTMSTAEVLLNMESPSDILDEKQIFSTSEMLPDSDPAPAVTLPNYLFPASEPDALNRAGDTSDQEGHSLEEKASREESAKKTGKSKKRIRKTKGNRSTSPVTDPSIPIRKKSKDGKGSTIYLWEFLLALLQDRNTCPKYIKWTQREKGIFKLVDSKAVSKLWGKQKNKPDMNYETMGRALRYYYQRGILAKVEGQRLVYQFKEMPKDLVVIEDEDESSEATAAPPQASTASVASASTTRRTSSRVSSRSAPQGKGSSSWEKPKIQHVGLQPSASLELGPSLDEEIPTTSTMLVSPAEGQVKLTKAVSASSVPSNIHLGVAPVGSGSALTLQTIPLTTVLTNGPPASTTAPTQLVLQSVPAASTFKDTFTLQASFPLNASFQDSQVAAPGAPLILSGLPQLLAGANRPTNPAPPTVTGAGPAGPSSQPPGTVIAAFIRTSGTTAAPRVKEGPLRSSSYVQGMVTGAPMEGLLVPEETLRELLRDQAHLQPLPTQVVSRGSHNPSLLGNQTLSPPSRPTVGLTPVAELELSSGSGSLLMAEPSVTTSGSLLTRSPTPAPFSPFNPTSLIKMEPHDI
In short: as §1

[6] = target: T3, ELK4 (Homo sapiens, UniProt P28324-2 1-405); details: protein: recombinant; tags: N-terminal GST; dsDNA, one strand shown
T3 sequence: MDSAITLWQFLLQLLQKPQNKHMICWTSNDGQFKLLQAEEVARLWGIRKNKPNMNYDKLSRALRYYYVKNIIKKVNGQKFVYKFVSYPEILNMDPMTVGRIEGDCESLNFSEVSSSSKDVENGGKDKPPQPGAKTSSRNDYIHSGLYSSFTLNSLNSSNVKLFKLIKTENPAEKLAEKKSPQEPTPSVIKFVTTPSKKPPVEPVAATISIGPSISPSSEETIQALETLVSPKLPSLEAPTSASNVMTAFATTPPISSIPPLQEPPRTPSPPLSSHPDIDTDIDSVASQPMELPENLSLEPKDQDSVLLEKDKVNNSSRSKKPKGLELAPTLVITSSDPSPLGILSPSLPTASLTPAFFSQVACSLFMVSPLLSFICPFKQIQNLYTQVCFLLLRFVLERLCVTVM
In short: as §1

[7] = target: T4, ETV2 (Homo sapiens, UniProt O00321 1-342); details: protein: recombinant; tags: N-terminal GST; dsDNA, one strand shown
T4 sequence: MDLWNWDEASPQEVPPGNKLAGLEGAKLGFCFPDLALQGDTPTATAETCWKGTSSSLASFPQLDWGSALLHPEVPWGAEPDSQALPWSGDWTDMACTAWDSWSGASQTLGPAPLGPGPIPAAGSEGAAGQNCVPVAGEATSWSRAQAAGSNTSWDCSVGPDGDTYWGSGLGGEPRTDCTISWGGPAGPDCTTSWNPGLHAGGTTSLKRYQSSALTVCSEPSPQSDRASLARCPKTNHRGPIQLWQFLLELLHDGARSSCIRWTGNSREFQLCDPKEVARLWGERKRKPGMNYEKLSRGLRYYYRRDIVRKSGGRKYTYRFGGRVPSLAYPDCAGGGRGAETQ
In short: as §1

[8] = target: T5, ELF3 (Homo sapiens, UniProt P78545 1-371); details: protein: recombinant; tags: N-terminal GST; dsDNA, one strand shown
T5 sequence: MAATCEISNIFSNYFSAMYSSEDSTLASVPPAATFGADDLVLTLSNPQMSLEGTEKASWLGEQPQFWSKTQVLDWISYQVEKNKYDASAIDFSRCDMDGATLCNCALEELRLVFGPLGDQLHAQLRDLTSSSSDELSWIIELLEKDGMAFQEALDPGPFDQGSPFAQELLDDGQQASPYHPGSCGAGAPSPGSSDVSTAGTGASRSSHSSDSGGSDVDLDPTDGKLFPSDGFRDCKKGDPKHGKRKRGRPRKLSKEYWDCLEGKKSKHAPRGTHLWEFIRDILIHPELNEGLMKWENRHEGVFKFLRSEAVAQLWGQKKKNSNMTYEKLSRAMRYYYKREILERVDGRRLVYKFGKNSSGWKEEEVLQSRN
In short: as §1

[9] = target: CRX (Homo sapiens, UniProt O43186 1-299); details: protein: recombinant; tags: N-terminal GST; dsDNA, one strand shown
Sequence of CRX (O43186 whole entry): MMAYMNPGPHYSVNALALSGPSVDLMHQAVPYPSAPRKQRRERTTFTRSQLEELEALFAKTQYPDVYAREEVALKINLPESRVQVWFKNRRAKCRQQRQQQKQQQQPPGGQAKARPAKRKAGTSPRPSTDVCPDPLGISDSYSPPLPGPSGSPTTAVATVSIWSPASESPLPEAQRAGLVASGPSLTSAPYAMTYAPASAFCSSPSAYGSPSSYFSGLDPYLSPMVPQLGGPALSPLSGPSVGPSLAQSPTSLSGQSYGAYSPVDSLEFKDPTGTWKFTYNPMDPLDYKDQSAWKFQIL
In short: as §1

[10] = target: ETV1 (Homo sapiens, UniProt P50549 1-477); details: protein: recombinant; tags: N-terminal GST; dsDNA, one strand shown
Sequence of ETV1 (P50549 whole entry): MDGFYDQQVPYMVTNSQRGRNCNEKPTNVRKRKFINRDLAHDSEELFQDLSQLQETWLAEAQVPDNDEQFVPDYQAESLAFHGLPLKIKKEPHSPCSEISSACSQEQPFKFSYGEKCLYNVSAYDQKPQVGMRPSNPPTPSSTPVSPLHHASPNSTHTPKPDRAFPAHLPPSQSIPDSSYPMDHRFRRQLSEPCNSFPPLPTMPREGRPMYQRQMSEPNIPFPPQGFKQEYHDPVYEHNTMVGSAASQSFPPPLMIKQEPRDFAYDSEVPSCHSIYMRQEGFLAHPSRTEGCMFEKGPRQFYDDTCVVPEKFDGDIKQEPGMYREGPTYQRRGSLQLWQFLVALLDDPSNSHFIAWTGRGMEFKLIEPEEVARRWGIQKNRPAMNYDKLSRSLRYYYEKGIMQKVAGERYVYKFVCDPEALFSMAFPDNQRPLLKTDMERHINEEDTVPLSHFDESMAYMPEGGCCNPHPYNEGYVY
In short: as §1

For CTCCAA, the binding signal [1] was 1.29 fold enrichment (6-mer frequency, TF over GST control), the binding signal [2] was 1.3 fold enrichment (6-mer frequency, TF over GST control) and the binding signal [3] was 1.31 fold enrichment (6-mer frequency, TF over GST control). For the same sequence, the binding signal [4] was 1.35 fold enrichment (6-mer frequency, TF over GST control), the binding signal [5] was 1.38 fold enrichment (6-mer frequency, TF over GST control) and the binding signal [6] was 1.23 fold enrichment (6-mer frequency, TF over GST control). The binding signal [7] was 1.36 fold enrichment (6-mer frequency, TF over GST control), the binding signal [8] was 1.32 fold enrichment (6-mer frequency, TF over GST control) and the binding signal [9] was 1.14 fold enrichment (6-mer frequency, TF over GST control). The binding signal [10] was 1.33 fold enrichment (6-mer frequency, TF over GST control).
